# Assay results reported in PubChem BioAssay AID651965 (National Center for Advancing Translational Sciences (NCATS), 2013).
# Out of some 340,000 compounds screened, about 6,400 (1.9%) were called active. About 4% were inconclusive and are not listed. Calls come from the whole dose curve; as a rule, active = well fitted falling curve with a large enough effect; inconclusive = small, poorly fitted or top-dose-only effect; inactive = no such curve, though single readings can be large or run the other way. The list comes from a sample in which actives are over-represented; it also holds similar structures and randomly drawn compounds. Where a call stands in place of a potency, no number is given.
# Target: ATP-dependent Clp protease proteolytic subunit (Bacillus subtilis (strain 168)) (UniProt P80244)
# Assay: qHTS Assay for Activators of ClpP; note: the source files actives as falling curves though it sought activators and does not explain the sign; nearly all actives have a fitted effect of over 65% in size
# Conditions: purified B. subtilis ClpP, FRET peptide cleavage, 20 min; series mostly up to 57.5 µM
# In short: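 ClpP 10 microg/mL final, pH 8 Tris/KCl buffer with BSA, glycerol, Tween-20; compound pinned in; FRET-FV substrate; RT 20 min; Ex320/Em430; ΔFRET vs ADEP 5.8 microM, DMSO, no enzyme.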
# Potency is the fitted concentration of half-maximal effect.
row,Compound,Potency
1,O=C(COC(=O)c1ncc(Cl)c(Cl)c1Cl)NCc1ccccc1,inactive
2,CCOc1ccc(C2=CC(c3ccccc3)n3ncnc3N2)cc1 (stereo not drawn),inactive
3,COC(=O)c1c(NC(=O)c2cccs2)sc2c1CCCC2,35.5 µM (active)
4,COc1cc(NC(=O)c2cccs2)ccc1NC(=O)c1ccccc1Cl,14.1 µM (active)
5,CCOCCCNC(=O)c1cn(CC)c2ccc(S(=O)(=O)N3CCc4ccccc4C3)cc2c1=O,inactive
6,COc1ccc(-n2c(-c3ccc(Cl)cc3)n[nH]c2=S)c(OC)c1,inactive
7,Cc1ccc([C@H]2C[C@H](O)[C@@H](n3cc(COC(=O)c4ccccc4)nn3)CN2CC2CCCCC2)cc1,inactive
8,Nc1nnc(SCC(=O)Nc2ccc3nc(SCC(=O)Nc4ccccc4)sc3c2)s1,inactive
9,CCOC(=O)C1(C(F)(F)F)N=C(N(C)C)OC(N(C)C)=N1,15.8 µM (active)
10,O=S(=O)(NCCc1ccc(Cl)cc1)c1cccs1,inactive
11,CCOc1ccc(CNC(=O)C2CCC(=O)N2C2CCCC2)cc1OC (stereo not drawn),inactive
12,CCCCn1c(N)c(N(CCC(C)C)C(=O)c2ccc(COc3ccccc3)o2)c(=O)[nH]c1=O,inactive
13,CCC(C)(C)C1CCC(=NNC(=O)c2ccc(Br)o2)CC1 (stereo not drawn),25.1 µM (active)
14,NS(=O)(=O)c1ccc(NC(=O)COC(=O)c2c3c(nc4ccccc24)/C(=C\c2ccc4c(c2)OCO4)CCC3)cc1,inactive
15,O=C(Nc1nnc([C@H]2C[C@H](O)[C@@H](CO)O2)s1)c1cccc(Cl)c1,inactive
16,O=C(COC(=O)/C=C/c1ccc(Cl)cc1)NC1CCS(=O)(=O)C1 (stereo not drawn),inactive
17,COc1ccc2sc(-c3ccccc3OC)c(-c3ccc(OCCN4CCCC4)cc3)c2c1,inactive
18,CCc1nc2ccc(C(=O)N3CCN(c4cc(Cl)ccc4C)CC3)cc2nc1CC,inactive
19,COC(=O)c1ccc2nc(-c3cccc(Br)c3)c(Cc3ccc(OC)cc3C)n2c1,inactive
20,COc1nc(N=C(N)N)nc2c(C)cccc12,3.16 µM (active)
21,CCCCN(C=O)c1c(CC)nc2c(OCc3ccccc3C(=O)OC)cccn12,inactive
22,COc1ccc(-c2c(C)nn3c(N4CCC(C(=O)NCCC(C)C)CC4)cc(C)nc23)cc1OC,inactive
23,Cn1c(=O)n(Cc2ccco2)c(=N)c2c3c(sc21)CCCC3,inactive
24,CCCCCCCCN1C(=O)[C@H](CC(=O)NCc2cccc3ccccc23)C[C@@]2(C(=O)OC)CCCCC=C12,inactive
25,CCOC(=O)c1cc(-c2sc(NC(=O)c3ccccc3)nc2C)n(CCO)n1,inactive

row,Compound,Potency
1,CCOC(=O)[C@]12CCC=C1N(Cc1ccco1)C(=O)[C@H](CC(=O)N1CCSCC1)C2,inactive
2,C#Cc1ccc(NC(=O)C2(C)CCN2C(=O)Cc2ccc(-c3ccccc3)cc2)cc1 (stereo not drawn),inactive
3,COc1ccc(C(=O)NCC2CCCO2)cc1S(=O)(=O)NCc1ccc(Cl)cc1 (stereo not drawn),inactive
4,O=C(Nc1ccc(Cl)cc1)c1csc([C@@H]2O[C@H](CO)[C@H](O)[C@H](O)[C@H]2O)n1,inactive
5,CC(C(=O)O)N1C(=O)c2cccc3cccc1c23 (stereo not drawn),inactive
6,Cc1ccc(-c2nc(SCc3ccc(Br)cc3)n3[nH]c(=O)cc3n2)cc1,inactive
7,Cc1ccc([C@H]2N[C@]3(CCCN(CC4CCCCC4)C3=O)[C@H]3C(=O)N(Cc4ccccc4)C(=O)[C@@H]23)cc1,inactive
8,CN(C)c1ccc(-c2nnc(-c3cccnc3)o2)cc1,inactive
9,CCOC(=O)[C@]12CCC=C1N(Cc1ccco1)C(=O)[C@H](CC(=O)NCc1cccc(C(F)(F)F)c1)C2,inactive
10,COc1ccc(NC(=O)CCCOc2ccc(C(C)=O)cc2)cc1S(=O)(=O)N1CCCCC1,inactive
11,COc1ccccc1-c1cc2nc(NCc3cccc(Cl)c3)ccn2n1,inactive
12,C=C1C(=O)[C@]23C[C@H]1CCC2[C@@]1(C)C(C[C@@H]3O)[C@](C)(C(=O)O)CC[C@@H]1O (stereo partly drawn),inactive
13,Cc1cccc(C)c1NC(=O)C(c1cccc(F)c1)N1CCN(C)CC1 (stereo not drawn),inactive
14,CCc1nc2ccc(C(=O)N3CCN(c4cccc(Cl)c4)CC3)cc2nc1CC,inactive
15,O=C(COC(=O)CNC(=O)c1ccco1)Nc1ccc(F)cc1,25.1 µM (active)
16,CCCc1ccc(C(O)c2ncc(-c3cccc(OC)c3)[nH]2)cc1 (stereo not drawn),inactive
17,O=S(=O)(c1cccc(C(F)(F)F)c1)N1c2ccccc2-n2cccc2C1c1cccnc1 (stereo not drawn),inactive
18,COC(=O)c1cnn2c(C(F)(F)F)cc(-c3ccco3)nc12,28.2 µM (active)
19,Fc1ccc2cnc(-c3ccccc3)cc2c1,inactive
20,Cc1ccc(NC(=O)Cn2sc3ccccc3c2=O)cc1,inactive
21,O=S1(=O)CC(N2CCC(Cc3ccccc3)CC2)CN1Cc1ccccc1 (stereo not drawn),inactive
22,COc1ccc2nc(SCc3ccccc3)nc(C)c2c1,inactive
23,COc1ccc(-c2cc3ccc(OCc4nn[nH]n4)cc3oc2=O)cc1,inactive
24,CN(C)CCNC(=O)c1cccc(-c2cnc3c(NC=O)cc(-c4cccc(C(F)(F)F)c4)cn23)c1,inactive
25,CNCCCOc1cc2nc(N3CCCN(C)CC3)nc(NC3CCN(C)CC3)c2cc1OC,inactive

row,Compound,Potency
1,CC(C)Nc1nc(NCCOc2ccccc2Cl)c2sccc2n1,inactive
2,Cc1ccccc1S(=O)(=O)NC(=O)C1(C)CCN1C(=O)C1(c2ccccc2)CCCC1 (stereo not drawn),inactive
3,Cc1cccnc1C(NC(=O)C1CCN(Cc2ccc(Cl)c(Cl)c2)CC1)c1ccc(Cl)cc1 (stereo not drawn),inactive
4,CC(=O)N1Cc2cc(C(=O)NCc3cccc(F)c3)nc(-c3cccc(C4=CCCCC4)c3)c2[C@H]1CCO,inactive
5,CC(=O)Nc1ccc(S(=O)(=O)N2CCN(c3ccccc3)CC2)cc1,inactive
6,CCOC(=O)c1c(NC(=O)c2ccc(S(=O)(=O)N(CC)CC)cc2)sc2c1CCCCC2,inactive
7,COc1cccc(NC(=S)NCc2ccccn2)c1,inactive
8,O=C(Cn1c(-c2cccs2)cc2ccccc21)NCCc1ccc(Cl)cc1,20 µM (active)
9,Cc1nn(-c2ccccn2)c2c1C(c1ccncc1)C1=C(CC(C)(C)CC1=O)N2 (stereo not drawn),31.6 µM (active)
10,CCOC(=O)CSc1nnc(CNC(=O)c2ccco2)n1-c1ccc(F)cc1,inactive
11,Cc1cccc(-c2nnc(SC(C)C(=O)Nc3ccccc3)n2C)c1 (stereo not drawn),inactive
12,Cc1ccc(-c2nn(-c3ccccc3)cc2CN(Cc2ccccc2)C(=O)CCC(=O)O)o1,22.4 µM (active)
13,CCOc1ccc(Cl)cc1-c1cc(C(=O)NCc2cccs2)[nH]n1,inactive
14,COc1ccc(S(=O)(=O)N(C)C[C@H]2OCc3cnnn3CCCC(=O)N([C@H](C)CO)C[C@H]2C)cc1,inactive
15,Cn1c(=NC(=O)c2cnccn2)sc2ccccc21,inactive
16,O=C1CC2(CCCCC2)Oc2ccc(OCC(=O)N3CCOCC3)cc21,10 µM (active)
17,Cn1c(CNC(=O)C(C)(C)C)nc2ccccc21,inactive
18,O=C(Cc1c(O)c2ccccc2[nH]c1=O)NCc1ccccc1,20 µM (active)
19,COc1ccccc1-c1nnc(-c2ccc(F)cc2)o1,inactive
20,Nc1ccc2nn(-c3ccc(Cl)cc3)nc2c1,inactive
21,Cc1nc2ccccc2cc1O,3.55 µM (active)
22,CC(C)C(=O)Nc1ccc2oc(=O)ccc2c1,35.5 µM (active)
23,Cc1nc2c(OCc3cccc(Cl)c3)cccn2c1N(C)CC1CC1,inactive
24,COC(=O)C[C@@H]1C=C[C@@H](NC(=O)c2ccc3c(c2)OCO3)[C@@H](CO)O1,inactive
25,COCC(C)NC(=O)c1ccc(-n2nc(C(F)(F)F)cc2-c2cccs2)cc1 (stereo not drawn),inactive

row,Compound,Potency
1,CC1CCN(C(=O)COC(=O)c2cc(=O)[nH]c3ccccc23)CC1,inactive
2,O=C1NC(Cc2ccccc2)c2nc3ccc(Br)cc3c(=O)n2-c2cc3ccccc3cc21 (stereo not drawn),inactive
3,CCOC(=O)c1c(NC(=O)c2ccc(Br)o2)sc2c1CCCC2,31.6 µM (active)
4,CCCCCn1nnnc1C1c2ccccc2C(=O)N1Cc1ccco1 (stereo not drawn),inactive
5,CC1=CC(C)(C)Nc2ccc(OC(=O)C(Cc3ccccc3)N3C(=O)C4CCCCC4C3=O)cc21 (stereo not drawn),31.6 µM (active)
6,CCCCN(C(=O)c1ccc(C)o1)c1c(N)n(CCCC)c(=O)[nH]c1=O,inactive
7,OC(CBr)C[n+]1cccc2cc(Br)ccc21 (stereo not drawn),inactive
8,CCOc1cc(C(C(=O)NCC2CCCO2)N(C(=O)Cn2nnc3ccccc32)c2cccc(OC)c2)ccc1O (stereo not drawn),inactive
9,CCOC(=O)[C@]12CCCC=C1N(CCC1=CCCCC1)C(=O)[C@H](CC(=O)N1CCSCC1)C2,inactive
10,COc1ccccc1CNc1nc(Nc2ccccc2Cl)c2sccc2n1,inactive
11,CC(C)c1nc(N2CCOCC2)c(C#N)c2c1COC(C)(C)C2,15.8 µM (active)
12,Cc1ccc(C2=C/C(=C\c3cccnc3)C(=O)O2)cc1,inactive
13,COc1cc2[nH]c(C)c(CCN3CCN(c4ccccc4)CC3)c2cc1OC,inactive
14,O=C(CSc1nc(Nc2ccc(F)c(F)c2)c2ccccc2n1)c1ccc(Cl)cc1,inactive
15,O=C(CN1CCCC1)Nc1sc2c(c1C(=O)Nc1ccccc1)CCCC2,28.2 µM (active)
16,COc1cccc(S(=O)(=O)NCc2ccc(C(=O)NCc3ccccn3)cc2)c1,inactive
17,CC(=O)C1=CCC(c2ccccc2)N(S(=O)(=O)c2ccc(C)cc2)C1 (stereo not drawn),inactive
18,O=C(NCC(c1cccs1)N1CCOCC1)c1cc(-c2ccccn2)nc2ccccc12 (stereo not drawn),inactive
19,Cc1nc2cccnc2nc1C,inactive
20,C=CCC[C@@H](CCCCC)OC(=O)/C=C/[C@@H](O)[C@H](O)C[C@H](O)CC=C,inactive
21,O=c1oc2cc(O)ccc2cc1-c1ccc(F)cc1,14.1 µM (active)
22,Cc1ccc(-n2nc(C)c(/C=N/NC(=O)c3cccs3)c2Cl)cc1,inactive
23,CN(C)Cc1ccc(F)cc1Sc1cc(Cl)ccc1Cl,12.6 µM (active)
